Most compounds without a hit are left out; they make up all but 6.5% or so of the library.
VACV mCherry inh – qHTS for Stage-Specific Inhibitors of Vaccinia Orthopoxvirus: mCherry Reporter Primary qHTS; Vaccinia virus mCherry reporter infection, fluorescence; Potency, µM (series often up to 36.5 µM), inactives show top-dose activity change, negative = inhibition, actives largely listed as inhibitors; hit rate 0.63% among 310,000; AID 720579, 2013; calls by dose curve; tested in A549 cells; further: potency means the concentration at half of the fitted maximal effect; nearly all actives have a fitted effect of over 35% in size
LASV entry inh – qHTS for Inhibitors of binding or entry into cells for Lassa Virus; Lassa virus pseudotype entry inhibition, cell reporter; Potency, µM (titrated, usually from 37.9 µM), inactives show top-dose activity change, negative = inhibition, hits mostly inhibitors; hit rate 1.2% among 300,000; AID 540256, 2011; calls by dose curve; tested in HEK293 cells; further: potency means the concentration at half of the fitted maximal effect; nearly all actives have a fitted effect of over 50% in size
Marburg entry inh – qHTS for inhibitors of binding or entry into cells for Marburg Virus; Marburg virus pseudotyped entry inhibition, cell reporter; Potency, µM (highest dose often 37.8 µM), for the others: top-dose activity change, negative = inhibition, usual class: inhibitors; hit rate 1.8% among 300,000; calls by dose curve; tested in HEK293 cells; further: potency means the concentration at half of the fitted maximal effect
FMDV inh – High Throughput Screening for Foot and Mouth Disease Virus Antivirals. FMDV antiviral cell-based qHTS. Potency, µM (top dose mostly 57.9 µM), without a hit: at the highest dose activity change, negative = inhibition, hits mostly inhibitors. hit rate 1.2% among 410,000. AID 1159524, 2015; calls by dose curve; tested in HEK293T cells; further: read-out not given here; potency means the concentration at half of the fitted maximal effect; nearly all actives have a fitted effect of over 45% in size
Vaccinia Venus – qHTS for Stage-Specific Inhibitors of Vaccinia Orthopoxvirus: Venus Reporter Primary qHTS; Vaccinia virus Venus reporter expression, fluorescence; Potency, µM (doses to about 36.5 µM), without a hit: at the top dose activity change, negative = inhibition, most hits filed as inhibitors; hit rate 0.46% among 330,000; calls by dose curve; tested in A549 cells; further: potency means the concentration at half of the fitted maximal effect; nearly all actives have a fitted effect of over 30% in size
HCMV antiviral – qHTS Assay for inhibitors of the human cytomegalovirus (HCMV); HFF cells, HCMV-luciferase reporter, 72 h; stronger effect = lower value; activity change, negative = inhibition, % at 57.5 µM; hit rate 4.5% among 410,000; in the data active means activity change below about -60%; inconclusive means no clear call, values can overlap the other calls; inactive means above about -39%
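Screen run at 2 compound doses on HFFs infected with reporter HCMV, MOI 1 PFU/cell. Luciferase activity from cell lysates at 72 h post infection gave inhibition relative to buffer-only and Salinomycin wells.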
* = called active by the depositor; i = inactive; ? = inconclusive; / = not tested or not shown; [ ] = another dose, or the depositor's remark. On the % scale 0 is the no-effect control and ±100 the full control effect.

SMILES	VACV mCherry inh	LASV entry inh	Marburg entry inh	FMDV inh	Vaccinia Venus	HCMV antiviral
COc1ccc2c(c1)c(/C=C/c1cc[n+](C)cc1)cn2C	?	/	/	?	28.0%	-97.6*
COc1ccc(C2CC(=O)c3sc(NC(C)=O)nc3C2)cc1 (configuration not stated)	i	-7.3%	?	-1.2%	-17.4%	-70.2*
COc1cc(CNCC2CCCO2)ccc1OCC(N)=O (configuration not stated)	/	/	/	-8.0%	/	11.6
CCOC(=O)c1ccc(OCC2c3cc(OC)c(OC)cc3CCN2C(=O)Cc2ccc(F)cc2)cc1 (configuration not stated)	-1.8%	?	/	-25.0%	-7.0%	-2.6
O=C1C(Cl)=C(N2CCOCC2)C(=O)N1CCc1ccccc1	-19.3%	-20.8%	-7.5%	-15.9%	0.1%	64.6
CC(=O)N1CCN(C(=O)c2[nH]c(C(F)(F)F)nc2-c2ccccc2)CC1	2.7%	/	/	-21.3%	0.8%	21.8
CCOC(=O)c1cccn1C1C(=O)N(Cc2ccc(OC)cc2)c2ccccc21 (configuration not stated)	/	/	/	/	/	-26.8
Cc1ccc(C2=CN(CCC(=O)O)C(=O)C2)cc1	/	/	/	/	/	25.8
CCOC(=O)c1ccc(-n2c(N)c(C(=O)OC)c3nc4ccccc4nc32)cc1	-15.6%	-26.5%[46.1 µM]	/	-20.9%	-7.5%	?
CCn1c(O)c(/C=C2\C=NN=C2c2ccc(C)cc2)sc1=S	i	2.6%	1.1%[46.1 µM]	-7.5%	5.4%	-8.5
N#Cc1cc(-c2ccc(Cl)cc2)cn(Cc2c(Cl)cccc2Cl)c1=O	/	-3.4%	-0.6%	-9.0%	/	-88.6*
CCCCn1c(CN2CCN(c3cccc(Cl)c3)CC2)nc2c1c(=O)n(C)c(=O)n2C	/	-1.3%	?	-21.2%	/	-88.8*
CCCCc1c(-c2ccccc2F)ncn1CCc1ccccc1OC	-8.0%	/	/	?	0.8%	?
N[C@@H](Cc1ccc(N(CCCl)CCCl)cc1)C(=O)O	-1.9%	/	5.8µM*	-20.4%	-17.8%	-27.2
O=S1(=O)NC[C@]23C[C@H](c4ccc(F)cc4)[C@@H](C[C@@H]21)O3	i	/	/	17.7%	-1.5%	-101.6*
COc1ccc2oc(=O)c(C(=O)Nc3cccc(C(=O)O)c3)cc2c1	-1.7%	3.8%[46.1 µM]	2.82µM*	?	9.9%	107.1
Cc1ccccc1-n1c(SCC(=O)c2cc(C)n(C)c2C)nnc1-c1ccncc1	/	?	?	35.5µM*	/	-12.3
COC(=O)c1ccc(NC(=O)CC2C(=O)N(c3cccc(OC)c3)C(=O)N2Cc2cccs2)cc1 (configuration not stated)	-4.2%	?	/	-6.2%	-3.9%	-25.6
C=CCN1C(=O)NC(=O)/C(=C/c2ccc(N(C)C)c(Br)c2)C1=O	-2.5%	7.94µM*	-4.9%[46.1 µM]	-20.4%	-15.7%	-35.2
CCc1ccc(-n2c(=O)c3sc4ccccc4c3n(CC(=O)NC3CCCCC3)c2=O)cc1	-1.4%	8.2%[46.1 µM]	13.0%[46.1 µM]	9.4%	-2.4%	12.7
COc1ccc2c3c(c(=O)oc2c1)[C@H]1O[C@](c2ccsc2)(Cc2cc(C#N)ccc21)O3	/	/	-13.9%[14.2 µM]	/	/	/
COc1ccccc1C1NC(c2ccc3c(c2)OCO3)=CC(c2cc(Br)ccc2O)N1 (configuration not stated)	28.5%	/	/	/	8.8%	/
COc1cc(NC(=O)c2cccc(Cl)c2Cl)ccc1NC(=O)c1cc2ccccc2o1	-21.1%	-5.3%[46.1 µM]	/	0.0%	-10.6%	-25.7
Cc1ccc(C(C(=O)Nc2ccc3c(c2)OCO3)N(C)C(=O)Cc2c[nH]c3ccccc23)cc1 (configuration not stated)	?	?	10µM*	-12.9%	?	-29.8
c1ccc(CN2CCC(Nc3ncnc4sccc34)CC2)cc1	-30.1%	-2.8%	-5.4%[46.1 µM]	-14.0%	-19.6%	-29.3
COCCN1C(=NCCc2cccnc2)NC(c2ccccc2)C(C(=O)OC)=C1C (configuration not stated)	/	-21.2%[14.3 µM]	53.9%[14.2 µM]	/	/	/
O=C(CN1CCCCC1)N1CCN(S(=O)(=O)c2ccccc2)C1	0.3%	1.0%	-12.0%[46.1 µM]	1.3%	2.1%	-102.9*
COc1ccc(F)cc1C(=O)C1CCCN(Cc2cnc(C)s2)C1 (configuration not stated)	/	/	/	-17.9%	/	-23.0
CCCC(=O)NC(=S)Nc1cccc2c(O)cccc12	-19.4%	0.6%[46.1 µM]	-0.1%[46.1 µM]	32.6%	-12.4%	-99.3*
C/C(CCN1CCCc2nc(C)c(C)cc21)=N\OC[C@@H](O)[C@H]1O[C@@H]2OC(C)(C)O[C@@H]2[C@H]1O	/	/	-8.5%[14.2 µM]	/	/	/
